The list is not random: actives were taken first. Their share in the collection is about 2.8%.
IDE act = IDE (human) activation, cell-based; P14735; HEK cells, FAbeta-B cleavage, fluorescence polarization; 0% vehicle, 100% cell-free pure enzyme wells; activation, % at 5.96 µM; 340,000 compounds, 0.073% hits; AID 493087;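 active = activation above the mean of all tested compounds plus 3 SD, set per screening campaign, cut at about 17% in these data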
PP5 primary = PP5 (human) phosphatase inhibition | P53041 | purified PP5c, OMFP substrate fluorescence | inhibition, % at 6.7 µM | 320,000 compounds, 0.18% hits | AID 1987;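 active = inhibition above the campaign's mean inhibition across all tested compounds plus 3 SD, cut at about 9.5% in these data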;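 note: 0% = DMSO only and 100% = 100 µM cantharidin control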
IDE inh = inhibitors of human insulin-degrading enzyme in cells | HEK cells, FAbetaB cleavage, fluorescence polarization | inhibition, % at 5.59 µM | 320,000 compounds, 0.41% hits;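 active = percent inhibition above the average of all tested compounds plus 3 SD, set per screening campaign, cut at about 16% in these data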;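 note: IDE supplied by intact live HEK cells; FP after avidin binding of uncleaved biotin substrate so inhibition keeps polarization high; 0% = DMSO wells and 100% = 60 µM reference IDE inhibitor Ii1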
SKKanGAS inh = SKKanGAS growth inhibition | 300,000 compounds, 1.3% hits | inhibition, % at 7.5 µM | S. pyogenes SKKanGAS, kanamycin growth, BacTiter-Glo, 6 h | AID 1662;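 active = mean replicate score, as percent of positive control median, at least 50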;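 note: strain carries kanamycin resistance gene driven by streptokinase promoter and grows in 40 µg/ml kanamycin; loss of luminescence reflects streptokinase promoter inhibition or plain growth inhibition; 0% = median of DMSO wells and 100% = positive control at its reference dose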
Exocytosis inh = blocks lytic granule exocytosis; TALL-104 LAMP-1 surface exposure, flow cytometry; cells stimulated with thapsigargin and PMA; inhibition, % at 10 µM; 360,000 compounds, 0.66% hits;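 active = inhibition above about 55%, limit read from the data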
PP1 counter = blocks human PP1-alpha phosphatase, a PP5 counter-screen | P62136 | purified PP1alpha, OMFP fluorescence | inhibition, % at 6.7 µM | 320,000 compounds, 0.9% hits | AID 2235;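 active = inhibition above the mean inhibition of all tested compounds plus 3 SD, computed separately for each screening campaign, cut at about 15% in these data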
Target sequence (P62136 whole entry, looked up): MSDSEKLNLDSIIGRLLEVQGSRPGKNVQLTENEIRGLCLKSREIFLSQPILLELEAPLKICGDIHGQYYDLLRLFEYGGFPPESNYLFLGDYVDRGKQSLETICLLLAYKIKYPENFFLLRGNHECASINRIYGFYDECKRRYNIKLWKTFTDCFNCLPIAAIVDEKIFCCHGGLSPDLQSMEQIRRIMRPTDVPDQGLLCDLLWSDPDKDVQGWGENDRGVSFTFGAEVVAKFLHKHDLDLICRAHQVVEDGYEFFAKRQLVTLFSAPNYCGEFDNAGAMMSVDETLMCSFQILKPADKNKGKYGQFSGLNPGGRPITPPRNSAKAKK
IDE cell inh cf = cellular human IDE inhibition, confirmation. shares compounds with IDE inh. HEK cells, FAbetaB cleavage, fluorescence polarization. inhibition, % at 5.59 µM. 1,200 compounds, 51% hits. AID 435028;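 active = mean inhibition across triplicate wells above the cutoff set by the earlier primary insulin-degrading enzyme screen, cut at about 16% in these data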;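 note: 0% = DMSO wells and 100% = 60 µM reference IDE inhibitor Ii1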
HEK cytotox = counter-screen for IDE inhibitors: cytotoxicity in HEK cells. HEK293 cytotoxicity, ATP luminescence. shares compounds with IDE inh. inhibition, % at 5.59 µM. AID 449730. 1,200 compounds, 28% hits; in the data active = inhibition above about 22%;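 note: 0% = vehicle wells and 100% = reference cytotoxic drug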
* hit, by the source's call; . = no result shown.

SMILES	IDE act	PP5 primary	IDE inh	SKKanGAS inh	Exocytosis inh	PP1 counter	IDE cell inh cf	HEK cytotox
Cc1cc(C)c2c(=O)n(CC(=O)Nc3ccc(Br)c(C)c3)sc2n1	-51	0	61*	-8	48	-1	19*	22
O=C(C1=NN(c2ccccc2)C2C(=O)N(c3ccccc3Cl)C(=O)C12)c1ccccc1 (stereo not given)	-21	0	24*	13	6	1	29*	11
Cc1ccc(C2CC(=O)c3cnc(N4CCN(c5ccccc5)CC4)nc3C2)cc1 (stereo not given)	3	-1	-1	35	-2	-5	.	.
COc1cc(/C=N\NC(=O)c2ccc(-c3ccccc3)cc2)cc(OC)c1O	-12	3	19*	27	2	0	12	11
O=C(Nc1cccc(-n2cccn2)c1)C1CCCN(Cc2ccccc2F)C1 (stereo not given)	1	2	0	0	0	6	.	.
CCN(CC)c1ccc(C=C(c2nnnn2-c2ccccc2)c2nnnn2-c2ccccc2)cc1	-23	3	32*	7	4	7	30*	17
O=C(C1=NN(c2ccccc2)C2C(=O)N(c3ccccc3)C(=O)C12)c1ccccc1 (stereo not given)	-20	3	19*	22	-2	5	23*	12
Cc1ccc2nc(/C(C#N)=C/c3ccc(O)c(O)c3)[nH]c2c1	-62	7	84*	22	5	6	111*	15
Cc1ccc(CCNC(=O)Cc2ccc(NC3=NC4CS(=O)(=O)CC4S3)cc2)cc1 (stereo not given)	-21	1	17*	-3	0	-4	8	6
CCN(CC)c1ccc2cc(-c3nnc(-c4ccccc4)o3)c(=O)oc2c1	-64	-1	36*	21	-4	-8	83*	6
O=C1c2cccc3c([N+](=O)[O-])ccc(c23)C(=O)N1CCc1ccccn1	6	0	5	48	19	-1	.	.
CCOC(=O)[C@]12CCCC=C1N(Cc1ccco1)C(=O)[C@H](CC(=O)N1CCCC1)C2	.	.	.	.	-8	.	.	.
CN(C)Cc1csc(Nc2ccc(C(=O)c3ccccc3)cc2)n1	.	.	.	.	7	.	.	.
CC1(C)CC(=O)C2=C(C1)N(c1ccccc1)C(=O)C2(O)C(F)(F)F (stereo not given)	3	2	16*	0	5	1	2	7
Cc1cccc(OCC(=O)NCC(=O)N/N=C/c2c(C)[nH]c3ccccc23)c1	0	4	16*	-3	-3	-10	0	17
COc1ccc(S(=O)(=O)NC(=O)C2(C)CCN2C(=O)Cc2ccc(C(C)(C)C)cc2)cc1 (stereo not given)	.	.	.	.	-4	.	.	.
O=C(C1=C[C@@H](C2CCCCC2)C[C@@H](OCc2ccc(CO)cc2)O1)N1CCN(Cc2ccccc2)CC1	-12	6	19*	18	1	7	5	15
Cc1[nH]n(-c2ccccc2)c(=S)c1C=Nc1cccc([N+](=O)[O-])c1	-13	1	25*	-3	-4	0	2	8
C#CCOCCOCCOCCNc1nc(N2CCN(C(=O)[C@H](Cc3cc4ccccc4[nH]3)n3cc(C(N)CC(C)C)nn3)CC2)nc(N2CCN(C(=O)[C@H](CCC(=O)O)n3cc(C(N)[C@H](C)CC)nn3)CC2)n1 (stereo not given in full)	-2	0	7	4	9	0	.	.
NNc1nc(Nc2ccccc2)nc(N2CCCCC2)n1	-4	4	3	26	-2	10	.	.
COc1ccc(OC)c(C2CC(=O)N3CN(c4ccccc4)CSC3=C2C#N)c1 (stereo not given)	-31	1	7	3	1	-1	.	.
O=C(O)CC1(CC(=O)Nc2ccccc2Br)CCCC1	4	2	10	-3	-1	-3	.	.
Cc1cc(C)c2c(=O)n(CC(=O)NC3CCCC3)sc2n1	-50	0	27*	-4	44	-3	2	80*
CCOC(=O)N(C)c1c(CC)nc2c(OCc3ccccc3)cccn12	.	.	.	.	-3	.	.	.
O=c1[nH]c2ccccc2c(O)c1O	-47	0	62*	2	0	3	65*	18
Brc1cc2[nH]cnc2c2ccccc12	-39	1	22*	-7	2	1	11	16

From PubChem BioAssay
